Data taken from the OligoGym collection.

The sequences below were run against CTCFL (assay: pooled miR-30 sensor sort-seq; sequence = guide strand). Settings: shRNA.
Also: reference of the scale not given here.

| Sequence | sensor-assay potency score (higher = more potent) |
| --- | --- |
| TTGTATAAAAACATTTGTCTTT | -0.651 |
| TTATTTTCTAGTCTAATCTAGT | -0.371 |
| TTGAATTTGAAACTGTGAGAAC | -1.1 |
| TTTATGTTTCTTCTCACTCTGC | -0.0954 |

These sequences were tested against CTDSP1 in the same assay as above. Settings: shRNA.

| Sequence | sensor-assay potency score (higher = more potent) |
| --- | --- |
| TTCACTGGCTTGAAGGAGCTGT | 0.427 |
| TACAGCATTGTCTGGATGGAAG | -1.6 |
| TCGATGACCACGCAGATCTTGT | -1.32 |
| TATTGGACTGGGGTCTTAGGGA | -0.481 |
| TGAGCACTGAGTACACGTCGTC | -0.158 |
| TCCAGGTCGATGACCACGCAGA | -1.79 |
| TTGGACTGGGGTCTTAGGGATG | -1.55 |
| TACACGTCGTCCACACGGCTGA | -0.19 |
| TAGACCTGGTGGACCACCCCAT | -0.5 |
| TTGTCCAGGATGAGCACCCGCC | -0.921 |
| TTGTTCACTGGCTTGAAGGAGC | -0.757 |
| TTTGAAGGCACTGACACGGGGC | 0.517 |

Each sequence was assayed against CTHRC1 in the same assay as above. Settings: shRNA.

| Sequence | sensor-assay potency score (higher = more potent) |
| --- | --- |
| TCTTTGTAAATGTACACTCCGC | -0.893 |
| TAAATTATAGCTTCAATGGGAA | -0.0923 |
| TAGAGCACTATTTGAACGCATC | -1.21 |
| ATAAATTATAGCTTCAATGGGA | 0.0197 |
| ATGAACTCCATGAACACTGCTT | 0.166 |
| TTAGAGCACTATTTGAACGCAT | -0.079 |
| TAATTCAATGAACTCCATGAAC | -1.24 |
| TTGAATGTGAAATACCAACGCT | -0.453 |
| TAGCAACATCCACTAATCCAGC | -1.03 |
| TTTGTAAATGTACACTCCGCAA | -1.33 |

These sequences were tested against CTLA4 in the same assay as above. Settings: shRNA.

| Sequence | sensor-assay potency score (higher = more potent) |
| --- | --- |
| TTTGCTCAAAGAAACAGCTGTG | 0.483 |
| TTCACTTGATTTCCACTGGAGG | -0.709 |
| TTTTCTTTAGCAATTACATAAA | -1.29 |
| TTGCTTTGCAGAAGACAGGGAT | 0.337 |
| TTTTCTTTAGCATTTTGCTCAA | -0.539 |
| TAGCAATTACATAAATCTGGGT | -0.226 |
| TCATCTAGGAAGGTCAACTCAT | -0.426 |
| TTGGATAGTGAGGTTCACTTGA | 0.333 |
| TAAATCTGGGTTCCGTTGCCTA | -0.995 |
| TTGCAGATGTAGAGTCCCGTGT | -0.673 |
| TTCTTTAGCATTTTGCTCAAAG | -0.747 |
| TTTTGCTCAAAGAAACAGCTGT | 0.613 |
| TCAATTACATAAATCTGGGTTC | -0.428 |
| TACTCACACACAAAGCTGGCGA | 0.197 |
